Source: PubChem
TDP1 cell CPT – growth inhibition of DT40 Tdp1-/-;hTDP1 cells with camptothecin (screen for TDP1 inhibitors); chicken DT40 Tdp1-/-;hTDP1 cells + 20 nM CPT, ATP luminescence, 48 h; Potency, µM (doses to about 46.2 µM), hits mostly inhibitors; 420,000 tested, 12% active; AID 686979; also: nearly all actives have a fitted effect of over 55% in size
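Chicken DT40 Tdp1-/- cells complemented with human TDP1, 400 cells/well, exposed to compounds plus 20 nM camptothecin for at least 48 h at 37 C; viability read as ATP content by CellTiter-Glo luminescence.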
IL-1B inflam inh – blocks inflammasome-driven IL-1 beta release; THP-1 LPS/ATP IL-1B secretion, AlphaLISA, 16 h; active compounds read low; activity change, % at 57.5 µM; 360,000 tested, 4.7% active; in the data active = activity change below about -50%; inconclusive = mostly about -30% to -49%
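THP-1 cells pretreated 1 hr with compounds (up to 57.5 uM final), then stimulated with LPS (250 ng/mL final) plus ATP (1.25 mM final); secreted IL-1B measured by AlphaLISA after 16 hr, decreased signal indicating inhibition.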
TDP1 cell noCPT – qHTS for Inhibitors of human tyrosyl-DNA phosphodiesterase 1 (TDP1): qHTS in cells in absence of CPT. 420,000 tested, 15% active. DT40 Tdp1-/- hTDP1 cells, no CPT, ATP luminescence, 48 h. AID 686978, 2013. Potency, µM (titrated, usually from 46.2 µM), most hits filed as inhibitors; also: nearly all actives have a fitted effect of over 55% in size
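Growth of hTDP1-complemented DT40 Tdp1-knockout cells is measured by ATP luminescence after at least 48 hr compound exposure at 37 °C, with DMSO substituting for the 20 nM CPT used in the parallel screen.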
HT1080NT lethal – kills 2HG-producing HT-1080-NT fibrosarcoma cells; HT-1080-NT fibrosarcoma viability, CellTiter-Glo ATP luminescence, 48 h; Potency, µM (titrated, usually from 46.1 µM), actives largely listed as cytotoxic; 360,000 tested, 1.6% active; AID 686970;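 also: NT is the 2HG producing partner of a matched IDH1 knockdown line; nearly all actives have a fitted effect of over 55% in size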
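HT-1080-NT fibrosarcoma cells (2HG-overproducing), 750 cells/well in RPMI with 5% FBS, dosed after 2 h and incubated 48 h at 37C. CellTiter-Glo luminescence normalized to DMSO and no-cell wells; concentration-response curves fitted and classed.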
HT1080 IDH1KD tx – kills HT-1080 cells with IDH1 knockdown; 360,000 tested, 2% active; AID 686971; HT-1080 IDH1 knockdown viability, ATP luminescence, 48 h; Potency, µM (series often up to 46.1 µM), most hits filed as cytotoxic
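IDH1KD HT-1080 cells, 750/well, RPMI + 5% FBS; compound pinned after 2 h settling; 48 h, 37 °C; CellTiter-Glo luminescence; % activity normalised to DMSO and no-cell wells; curves fitted, classed by r2 and efficacy.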
A number is an active result; - = inactive; ? = inconclusive; . = no result given. Hits are enriched below; roughly 19% of the tested compounds scored in any of these assays. Unless noted, calls follow the shape of the dose curve; as a rule, active = well fitted curve in the direction sought with a large enough effect; inconclusive = small, poorly fitted or top-dose-only effect, or another doubt; inactive = no such curve, though single readings can be large; an effect the other way counts as inactive or inconclusive.

SMILES | TDP1 cell CPT | IL-1B inflam inh | TDP1 cell noCPT | HT1080NT lethal | HT1080 IDH1KD tx
O=C(Nc1cccc(F)c1)c1c(O)c2ccccc2[nH]c1=O | - | - | - | - | -
CCCCC(=O)NC(=S)Nc1ccc(S(=O)(=O)N2CCCC2)cc1 | - | - | ? | - | -
COc1ccc(CNC(=O)CN2CCN(C(c3ccccc3)c3ccccc3)CC2)cc1 | 18µM | -64 | ? | - | -
O=C(NCc1ccc(F)cc1)c1cc(-c2ccc(Cl)cc2)n[nH]1 | 7.31µM | . | 8.2µM | . | .
COc1cccc(N=CNc2cccc(OC)c2)c1 | - | - | - | - | ?
COc1ccc(N2C(=O)c3ccccc3NC2c2ccc(OC)c(COc3ccccn3)c2)cc1 (stereo not given) | ? | - | ? | - | -
CC(=O)N1CCN(C(=O)c2sc3ncnc(NCC4CCCO4)c3c2C)CC1 (stereo not given) | - | . | - | . | .
CC(=O)Nc1ccc(S(=O)(=O)NC2(C(F)(F)F)NC(=O)N(C3CCCCC3)C2=O)cc1 (stereo not given) | - | - | - | - | -
Cc1c(C)n(Cc2ccccc2)c2ccc(C(=O)NCc3ccccc3F)cc12 | 18µM | . | 18µM | . | .
CC1(C(=O)Nc2ccc3ccccc3c2)CCC(=O)N1CCc1c[nH]c2ccccc12 (stereo not given) | ? | - | ? | ? | ?
Cc1ccc(CCNS(=O)(=O)c2ccc3c(c2)C(C(C)C)C(=O)N3)cc1 (stereo not given) | ? | . | 21µM | . | .
O=C(Cc1cccs1)N=Nc1c(O)[nH]c2ccc(Br)cc12 | 26µM | - | ? | - | -
COc1ccc2cc3cc(C(=O)N4CCCCCC4)oc3nc2c1 | ? | ? | ? | - | -
Cc1ccc(CNc2ccc3cc(S(=O)(=O)N4CCCCC4)ccc3n2)cc1 | 10µM | . | 10µM | . | .
Fc1cccc(NCCc2c[nH]c3ccccc23)n1 | - | - | ? | - | -
c1ccc(CSc2nc3ccccc3[nH]2)cc1 | - | - | ? | - | -
Cc1ccccc1C(=O)Nc1cccc(-c2nnc(SCC(=O)NCc3ccco3)n2C)c1 | - | . | - | . | .
CCOc1ccc(N(CC(=O)Nc2ccc(OC)cc2)C2=NC3CS(=O)(=O)CC3S2)cc1 (stereo not given) | - | -58 | - | - | -
COc1ccc(N(C(=O)c2ccncc2)S(=O)(=O)c2ccc(OC)c(OC)c2)cc1 | - | - | - | - | -
Cc1cc([N+](=O)[O-])ccc1N(C)C | - | - | - | - | -
Cc1cccc(CNc2ncnc3ccc(-c4ccc5c(c4)OCO5)cc23)c1 | ? | . | 18µM | . | .
COC(=O)CCc1sc(Nc2ccccc2)nc1-c1ccc(OC)cc1 | ? | - | 16.4µM | - | -
COc1ccc(OC)c(NC(=O)CSc2ncnc3c2cnn3-c2ccccc2Cl)c1 | 2.06µM | -79.4 | 1.3µM | - | -
Cc1cc2c(cc1S(=O)(=O)NCc1ccccc1Cl)OCC(=O)N2 | ? | . | - | . | .
O=C(Nc1ccc(F)c(Cl)c1)c1ccc2sc([C@H]3C[C@H](O)[C@@H](CO)O3)nc2c1 | 18µM | - | 21µM | - | ?
SMILES | TDP1 cell CPT | IL-1B inflam inh | TDP1 cell noCPT | HT1080NT lethal | HT1080 IDH1KD tx
COC(=O)C(C)N(C(=O)c1cccc2ccccc12)c1c(C)cccc1C (stereo not given) | ? | - | 16µM | - | ?
COc1ccc(-c2nn(-c3ccccc3)cc2C(=O)OCC(=O)c2ccc(C)c([N+](=O)[O-])c2)cc1 | - | - | - | - | ?
CC(C)C1C(=O)N(Cc2cn(CCC3OCCO3)nn2)CCS(=O)(=O)N1Cc1ccc(-c2ccc(F)cc2Cl)cc1 (stereo not given) | ? | - | 21µM | ? | ?
O=P(c1ccccc1)(c1ccccc1)c1nc(-c2ccccc2)oc1NCc1ccccc1 | ? | - | 18µM | - | -
COc1ccc(S(=O)(=O)N(C(=O)c2ccncc2)c2ccc3oc4c(c3c2)CCCC4)cc1 | 18µM | - | 21µM | - | ?
O=C(Nc1ccccc1)C1=C[C@@H](c2coc3ccccc3c2=O)C[C@@H](OCCCCO)O1 | ? | - | 9.2µM | - | -
Cc1ccc(S(=O)(=O)N2CCCC(c3nc4c(nnn4Cc4ccc(OC(F)(F)F)cc4)c(=O)[nH]3)C2)cc1 (stereo not given) | - | . | - | . | .
CN(Cc1ccccc1)c1ccc(/C=C/c2sc3ccccc3[n+]2C)cc1 | 0.0891µM | . | 0.112µM | . | .
Cc1c(C(=O)NCCSCc2ccccc2)cccc1[N+](=O)[O-] | - | -57 | - | - | -
Cc1noc2ncnc(Oc3cc(Cl)ccc3Cl)c12 | - | -102.2 | - | ? | -
CCc1nnc(SCC(=O)Nc2ccc(Cl)cc2F)c2cc3occc3n12 | 23µM | . | 15µM | . | .
CCC(CC)CN1CCC(CN2C(=S)NC[C@@H]2CC(C)C)CC1 | ? | - | - | - | -
O=S(=O)(c1ccc(Cl)cc1)c1nc(-c2ccccc2Br)oc1N1CCOCC1 | 18µM | . | 23µM | . | .
Cc1noc(C)c1-c1cc(N(C)Cc2ccco2)ncn1 | ? | . | - | . | .
Cc1ccc(S(=O)(=O)N(C)CC(=O)Nc2nc3ccccc3s2)cc1 | 16µM | - | 21µM | - | -
CNC(=S)/N=C(/Nc1ccccc1)c1ccccc1 | - | -69 | - | - | -
Cc1ccc(NC(=O)COC(=O)c2cccc3c(=O)c(C)c(-c4ccccc4)oc23)cc1 | - | - | - | - | -
O=C(CSc1nc2c(oc3ccccc32)c(=O)n1Cc1ccco1)Nc1cccc(Cl)c1 | ? | . | 20.6µM | . | .
Cc1ccc(NC(=O)c2cc3c(=O)[nH]c4ccccc4c3n2C)cc1F | ? | . | - | . | .
Cc1n[nH]c(C)c1S(=O)(=O)N(CC(=O)NC1CCCC1)c1ccc(C(C)C)cc1 | - | - | ? | - | -
CCCCOc1ccc(/C(N)=N/O)cc1 | - | - | - | - | -
CCC(=O)NCCc1nc2ccccc2n1Cc1ccc(C)cc1 | - | - | ? | - | -
CC1Cc2ccccc2N1C(=O)CSc1nnc2c(n1)[nH]c1ccc(F)cc12 (stereo not given) | ? | ? | 20.6µM | - | -
CC(C)Oc1ccc(CNC(=O)CCCn2c(=O)c3cccn3c3ccccc32)cc1 | 16µM | . | 23µM | . | .
